From PubChem
ID4 SMM = ID4 (human) binding; calls only; small molecule microarray, Flag-ID4 binding, fluorescence F/B; AID 624137; actives 1.2% (n = 31,000); call rule not given here;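 further: a binder raises fluorescence above local background on the spot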
Target sequence (P47928 whole entry, looked up): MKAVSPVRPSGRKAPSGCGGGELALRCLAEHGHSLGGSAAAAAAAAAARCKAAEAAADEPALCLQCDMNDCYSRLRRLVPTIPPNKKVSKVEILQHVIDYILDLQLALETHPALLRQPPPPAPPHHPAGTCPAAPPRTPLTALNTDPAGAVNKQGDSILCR
STK33 kin inh = blocks human STK33 kinase activity; ADP-Glo luminescence, MBP substrate; inhibition, % at 12.5 µM; actives 0.44% (n = 27,000); AID 2322; in the data active means inhibition above about 20%; inconclusive means no clear call, values can overlap the other calls
Target sequence (Q9BYT3 whole entry, looked up): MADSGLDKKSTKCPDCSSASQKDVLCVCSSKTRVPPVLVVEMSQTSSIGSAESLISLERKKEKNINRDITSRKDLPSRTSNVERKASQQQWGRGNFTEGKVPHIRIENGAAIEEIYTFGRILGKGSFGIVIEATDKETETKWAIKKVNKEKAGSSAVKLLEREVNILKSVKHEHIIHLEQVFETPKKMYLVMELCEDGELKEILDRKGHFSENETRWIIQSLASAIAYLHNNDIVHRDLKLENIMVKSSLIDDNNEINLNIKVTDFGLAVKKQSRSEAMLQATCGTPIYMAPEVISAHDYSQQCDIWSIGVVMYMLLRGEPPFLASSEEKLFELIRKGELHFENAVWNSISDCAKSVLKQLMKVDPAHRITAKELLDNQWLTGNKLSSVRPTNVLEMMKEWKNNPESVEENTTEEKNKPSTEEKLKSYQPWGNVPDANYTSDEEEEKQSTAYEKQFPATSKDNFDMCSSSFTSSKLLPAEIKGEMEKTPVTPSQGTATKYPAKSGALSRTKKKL
p53 PUMA act = re-activators of the mutant p53 pathway; activation, % at 9.98 µM; SW480 PUMA-promoter luciferase, p53 mutant reactivation; actives 1.5% (n = 28,000); in the data active means activation above about 52%; inconclusive means no clear call, values can overlap the other calls
Of the large screens only hits and unclear results are named; the others gave an inactive call. Most compounds without a hit are left out; they make up all but 2% or so of the library.

Cc1nn2c(CN(C(=O)CN3CCOCC3)c3ccccc3)nnc2c2ccccc12	ID4 SMM active
COC(=O)c1ccccc1NC(=O)COc1ccc(C(C)(C)C)cc1Br	none
Nc1nc(SCC(=O)N2CCc3ccccc32)n[nH]1	none
CC1(C)CC[C@]2(C(=O)O)CC[C@]3(C)C(=CCC4[C@@]5(C)CC[C@H](O[C@@H]6O[C@H](CO)[C@@H](O)[C@H](O)[C@H]6O)C(C)(C)C5CC[C@]43C)[C@@H]2C1 (stereo partly drawn)	none (no result: ID4 SMM, p53 PUMA act)
O=C(CCCC(=O)Nc1ccccc1)Nc1ccccc1	none
CNC[C@@H]1Oc2ccc(NC(=O)c3ccncc3)cc2CC(=O)N([C@@H](C)CO)C[C@H]1C	ID4 SMM active (no result: STK33 kin inh)
CN(C)S(=O)(=O)c1ccc2c(c1)/C(=C/c1cc3c([nH]1)CCCC3)C(=O)N2	none (no result: p53 PUMA act)
O=c1[nH][nH]c(=O)n1CCCc1cc2cccc3ccc4cccc1c4c32	none (no result: ID4 SMM, p53 PUMA act)
Cc1cc(N(CC(=O)Nc2ccccc2C(=O)N2CCCC2)S(C)(=O)=O)ccc1Br	none
Cc1ccnc(SCC(=O)Nc2ccc(Cl)cc2Cl)n1	p53 PUMA act 52
CC(=O)OCCSc1nc(N(C)C)nc(N(C)C)n1	none
O=C(CSc1nc(-c2ccccc2)cs1)Nc1ccccc1C(F)(F)F	none
O=C(CNC(=O)c1ccccc1)Nc1cccc(-c2cnc3ccccc3n2)c1	none
O=C1c2ccccc2C(=O)N1C[C@@H]1CCCN(Cc2cccc(OCCO)c2)C1	none (no result: p53 PUMA act)
COc1cc2ncnc(Nc3ccc(Cl)cc3F)c2cc1OC	STK33 kin inh 26.4 (no result: p53 PUMA act)
COc1ccc(C(c2cn(C)c3ccccc23)c2cn(C)c3ccccc23)c(OC)c1OC	none
Cc1cc(OCC(=O)Nc2cccc(-c3nc4ccccc4o3)c2C)cc(C)c1Cl	none
CCCNC(=O)N(C)C[C@H]1Oc2ncc(-c3ccc(C(=O)N(C)C)cc3)cc2C(=O)N([C@H](C)CO)C[C@H]1C	ID4 SMM active (no result: STK33 kin inh)
CC(C)(C)C1CCc2c(sc(NC(=O)COc3ccc(Cl)cc3)c2C(N)=O)C1 (stereo not drawn)	none
COc1ccc(S(=O)(=O)N2CCN(Cc3cccc(OCCO)c3)CC2)cc1	none (no result: ID4 SMM, p53 PUMA act)
COc1ccc([Si](C)(C)[C@H]2[C@H](CCn3cc(CCO)nn3)O[C@@]3(C(=O)N(Cc4ccc(N5CCC5=O)cc4)c4ccccc43)[C@@H]2C)cc1	none (no result: p53 PUMA act)
Cc1cccc(C)c1OCC(=O)Nc1cccc(NC(=O)c2ccco2)c1	none
COc1ccc([Si](C)(C)[C@@H]2[C@@H](CCn3cc(CCO)nn3)O[C@]3(C(=O)N(Cc4ccc(N5CCC5=O)cc4)c4ccccc43)[C@H]2C)cc1	STK33 kin inh 22.2 (no result: p53 PUMA act)
CC(C)n1cnc2c(NCc3ccccc3)nc(NCCCO)nc21	none (no result: ID4 SMM, STK33 kin inh)
Cc1ccc(NC(=O)CSc2nnnn2-c2ccc(Cl)c(C(=O)O)c2)cc1C	ID4 SMM active
COc1ccc(OCC(=O)Nc2cc(-c3nc4ccccc4s3)ccc2C)cc1	none
COC(=O)CCCCCCC(=O)Nc1ccc(NC(=O)CCCC[P+](c2ccccc2)(c2ccccc2)c2ccccc2)cc1	ID4 SMM active (no result: STK33 kin inh, p53 PUMA act)
CNC[C@@H]1OCCCC[C@H](C)Oc2ccc(NS(=O)(=O)c3cn(C)cn3)cc2C(=O)N([C@@H](C)CO)C[C@@H]1C	ID4 SMM active (no result: STK33 kin inh)
N#Cc1ccccc1OCCCCSc1ncccn1	p53 PUMA act 102
CS(=O)(=O)N(CC(=O)Nc1cccc(Cl)c1Cl)c1cc(Cl)c(Cl)cc1Cl	none
Cc1cc(Cl)ccc1NC(=O)CSc1nc(C(F)(F)F)cc(=O)[nH]1	none
COc1ccccc1-c1cc(=O)c2ccccc2o1	p53 PUMA act 138
O=C1Nc2ccc(Br)cc2/C1=C/c1cc2c([nH]1)CCCC2	STK33 kin inh 71.5 (no result: ID4 SMM)
O=C(/C=C/c1ccc(O)cc1)NCCc1ccc(O)cc1	none (no result: ID4 SMM)
CCOC(=O)c1c(-c2ccc(C)cc2)csc1NC(=O)C1COc2ccccc2O1 (stereo not drawn)	none
Cc1ccnc(SCC(=O)Nc2cccc(C(F)(F)F)c2)n1	none
Fc1ccccc1OCCCCSc1ncccn1	none
CC(C)OC(=O)c1cn(Cc2c(F)cccc2F)c2sc(-c3ccc(NC(=O)C(C)C)cc3)c(CN(C)Cc3ccccc3)c2c1=O	ID4 SMM active (no result: STK33 kin inh)
COCCOC(=O)N1C(=O)[C@@]2(c3cc(C#Cc4ccc(OC)cc4)ccc31)[C@H](c1ccccc1OCCO)N1[C@H](c3ccccc3)[C@H](c3ccccc3)OC(=O)[C@H]1[C@@H]2C(N)=O	none (no result: ID4 SMM, p53 PUMA act)
Cc1cc(OCC(=O)NCc2cccnc2)c(C)cc1Br	none
CNC[C@@H]1Oc2ccc(NC(=O)Nc3c(C)noc3C)cc2CC(=O)N([C@H](C)CO)C[C@H]1C	ID4 SMM active (no result: STK33 kin inh)
CN(C)c1c(F)cc(C(=O)NC(=O)NC2=NCCS2)cc1F	p53 PUMA act 60.6 (no result: STK33 kin inh)
Nc1ncnc2c1c(I)cn2C1OC(CO)C(O)C1O (stereo not drawn)	STK33 kin inh 53
O=C(O)CCCCCCC(=O)Nc1ccc(C2CC(CSc3nc(-c4ccccc4)c(-c4ccccc4)o3)OC(c3ccccc3)O2)cc1 (stereo not drawn)	ID4 SMM active (no result: STK33 kin inh, p53 PUMA act)
O=C(O)CSc1nc2cc(F)c(F)cc2[nH]1	none
Cc1cc(NC(=O)CSc2nnnn2-c2ccccc2)ccc1Cl	none
C[C@@H]1CCCCO[C@H](CN(C)Cc2ccc(C(=O)O)cc2)[C@H](C)CN([C@H](C)CO)C(=O)c2cc(NS(=O)(=O)c3ccccc3)ccc2O1	none (no result: ID4 SMM, STK33 kin inh)
O=C(O)c1c(O)cc(OC2OC(CO)C(O)C(O)C2O)cc1/C=C/c1ccccc1 (stereo not drawn)	none
CN(C)c1nc(N)nc(CSc2ncc(Cl)cc2Cl)n1	p53 PUMA act 62
O=C1NCC(=O)N2[C@@H]1C[C@@H](C(=O)NCc1ccc(F)cc1)[C@H]2c1cccc(OCCO)c1	ID4 SMM active (no result: p53 PUMA act)
C=CCn1c(Sc2ncnc3c2cnn3-c2ccccc2)nnc1-c1ccncc1	none (no result: STK33 kin inh)
O=C(C[C@H]1CC[C@@H](NC(=O)C2CCC2)[C@@H](CO)O1)NCCCN1CCOCC1	ID4 SMM active (no result: STK33 kin inh, p53 PUMA act)
Cc1ccc(N/C(=N/C(N)=S)c2ccccc2)cc1	none (no result: ID4 SMM, p53 PUMA act)
N#Cc1cc2c(nc1SCC(=O)Nc1ccccc1C(F)(F)F)CCC2	p53 PUMA act 111.3
C[C@@H]1CN([C@H](C)CO)C(=O)CCCn2cc(nn2)CO[C@H]1CN(C)C(=O)c1ccc(N2CCN(C)CC2)cc1	none
COc1ccc(-c2cc(C)nc(SCC(=O)Nc3cccc(Cl)c3Cl)n2)cc1	ID4 SMM active
CNC[C@@H]1Oc2cc(C#Cc3ccccc3)ccc2S(=O)(=O)N([C@H](C)CO)C[C@H]1C	none (no result: STK33 kin inh, p53 PUMA act)
COC(=O)c1c2oc(c1C(=O)OC)C(=O)N(C)Cc1cn(nn1)C[C@@H](C)NC(=O)N[C@H](CO)CC2	none (no result: STK33 kin inh, p53 PUMA act)
O=C(NCCNC(=O)c1ccco1)c1ccco1	none
CCOc1ccc(S(=O)(=O)NCCN2CCOCC2)cc1C	none
COc1ccccc1NC(=O)c1c(NC(=O)COc2ccccc2)sc(C)c1C	none
C[C@@H]1CN([C@@H](C)CO)C(=O)c2cccc(NC(=O)c3cnccn3)c2O[C@@H]1CN(C)C(=O)Nc1ccccc1	none (no result: STK33 kin inh)
CC(Oc1ccc(Br)cc1)C(=O)Nc1ccccc1[N+](=O)[O-] (stereo not drawn)	none
Cc1cc2nc(SCc3ccccc3C#N)[nH]c2cc1C	p53 PUMA act 67.7
CC1=CC2OC3[C@H](O)C[C@](C)([C@@]2(CO)CC1=O)[C@]31CO1 (stereo partly drawn)	none (no result: ID4 SMM, p53 PUMA act)
CCC(=O)c1c(OCC(N)=O)ccc2c(C)cc(=O)oc12	none (no result: STK33 kin inh)
CNC[C@@H]1OCCCC[C@H](C)Oc2ccc(NS(=O)(=O)c3cccs3)cc2C(=O)N([C@@H](C)CO)C[C@H]1C	none (no result: STK33 kin inh)
O=C(CSc1nnc(-c2ccc([N+](=O)[O-])cc2)n1-c1ccccc1)Nc1ccc(F)cc1	none
CCC(=O)Nc1cccc(NC(=O)COc2ccc3ccccc3c2)c1	p53 PUMA act 93.9
c1cnc(SCCCCOc2ccc3c(c2)CCC3)nc1	p53 PUMA act 70.9
NCCCCCNC(=O)[C@H]1C[C@H]2C(=O)N3CCC[C@H]3C(=O)N2[C@H]1c1cccc(OCCO)c1	none (no result: ID4 SMM, p53 PUMA act)
COCCNC(=S)Nc1nc(OC)cc(OC)n1	none
